Source: ChEMBL document CHEMBL4808148, “HDAC6 screening dataset using tau-based substrate in an enzymatic assay yields selective inhibitors and activators” (2021)
Among all 5,600 compounds or so, about 390 (7%) showed an effect of 50% or more. Many of the other results were omitted from the sample, so strong results are more common in it than they were. Starred links: 1 amine or outer side, 2 acyl side, 3 side chain; linkers in the order of their positions; H or OH if unused. Positions of bridges follow the written chain, without caps; N, C: chain ends. Non-standard residues stand in square brackets, D forms with d. Residues, ends and D or L forms follow the SMILES beside them. Chains are numbered I, II in the order given. Actinocin(9to1) = Cc1c2oc3c(C)ccc(C(=O)[*:1])c3nc-2c(C(=O)[*:2])c(N)c1=O; NMeV = CN[C@H](C(=O)O)C(C)C; Sar = CNCC(=O)O

Key:
[1] = biological target: T1, Protein deacetylase HDAC6 (Homo sapiens) (UniProt Q9UBN7); settings: at 10 µM
T1 sequence (whole entry): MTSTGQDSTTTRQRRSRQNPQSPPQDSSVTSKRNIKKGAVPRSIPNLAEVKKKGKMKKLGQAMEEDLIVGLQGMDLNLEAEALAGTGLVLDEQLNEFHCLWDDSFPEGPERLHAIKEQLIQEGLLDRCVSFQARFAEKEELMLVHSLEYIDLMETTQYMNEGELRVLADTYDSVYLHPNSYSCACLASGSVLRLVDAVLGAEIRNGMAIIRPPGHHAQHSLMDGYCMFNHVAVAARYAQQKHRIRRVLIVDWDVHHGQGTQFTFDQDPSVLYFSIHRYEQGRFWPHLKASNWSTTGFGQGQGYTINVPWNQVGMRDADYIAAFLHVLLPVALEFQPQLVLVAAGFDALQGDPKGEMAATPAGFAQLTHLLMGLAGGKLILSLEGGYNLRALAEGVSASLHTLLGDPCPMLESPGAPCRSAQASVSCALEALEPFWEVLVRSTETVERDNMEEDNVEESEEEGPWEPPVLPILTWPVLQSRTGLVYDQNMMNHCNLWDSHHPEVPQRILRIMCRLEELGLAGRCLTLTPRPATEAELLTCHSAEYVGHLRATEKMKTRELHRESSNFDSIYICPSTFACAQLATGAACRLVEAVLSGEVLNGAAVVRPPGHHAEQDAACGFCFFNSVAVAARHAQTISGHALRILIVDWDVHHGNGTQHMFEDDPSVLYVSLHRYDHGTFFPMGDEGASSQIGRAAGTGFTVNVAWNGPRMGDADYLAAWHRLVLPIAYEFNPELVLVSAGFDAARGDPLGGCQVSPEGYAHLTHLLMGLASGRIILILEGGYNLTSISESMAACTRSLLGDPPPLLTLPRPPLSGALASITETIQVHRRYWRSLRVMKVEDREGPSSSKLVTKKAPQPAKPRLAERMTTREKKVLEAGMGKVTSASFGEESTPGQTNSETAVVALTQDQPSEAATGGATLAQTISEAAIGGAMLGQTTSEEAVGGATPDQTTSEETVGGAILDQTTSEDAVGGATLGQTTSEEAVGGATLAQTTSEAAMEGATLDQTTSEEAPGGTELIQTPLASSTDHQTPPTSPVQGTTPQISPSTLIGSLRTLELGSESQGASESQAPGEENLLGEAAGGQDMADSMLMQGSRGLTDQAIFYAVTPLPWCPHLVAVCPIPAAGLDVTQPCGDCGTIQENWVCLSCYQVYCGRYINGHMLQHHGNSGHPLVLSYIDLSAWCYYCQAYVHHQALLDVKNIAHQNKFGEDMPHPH

[2] = biological target: Protein deacetylase HDAC6 (Homo sapiens) (UniProt Q9UBN7); settings: at 10 µM; remark: listed apart in the source

Molecule | inhibition [1] | inhibition [2]
COc1ccc2[nH]c([S+]([O-])Cc3ncc(C)c(OC)c3C)nc2c1 (stereo not drawn) | 16.1% | –
Nc1nccc(-c2c(-c3ccc(F)cc3)ncn2C2CCCCC2)n1 | 10.1% | –
CNCCC=C1c2ccccc2C=Cc2ccccc21 | 15.7% | –
COC(=O)c1ccccc1COc1ccccc1[N+](=O)[O-] | 35.8% | –
Fc1ccc(-c2nc3n(c2-c2ccncc2)CCS3)cc1 | -4.98% | –
BISMUTH SUBSALICYLATE, CHEMBL1120 | – | 12.2%
C[C@@H]1CCO[C@H]2Cn3cc(C(=O)NCc4ccc(F)cc4F)c(=O)c(O)c3C(=O)N12 | -3.66% | –
CC(C)=CCC/C(C)=C/CC/C(C)=C/CC[C@]1(C)CCc2cc(O)cc(C)c2O1 | -4.35% | –
CCCCCCCCCCCCCCCC(=O)N[C@@H](CCC(=O)NCCCC[C@H](NC(=O)[C@H](C)NC(=O)[C@H](C)NC(=O)[C@H](CCC(N)=O)NC(=O)CNC(=O)[C@H](CCC(=O)O)NC(=O)[C@H](CC(C)C)NC(=O)[C@H](Cc1ccc(O)cc1)NC(=O)[C@H](CO)NC(=O)[C@H](CO)NC(=O)[C@@H](NC(=O)[C@H](CC(=O)O)NC(=O)[C@H](CO)NC(=O)[C@@H](NC(=O)[C@H](Cc1ccccc1)NC(=O)[C@@H](NC(=O)CNC(=O)[C@H](CCC(=O)O)NC(=O)[C@H](C)NC(=O)[C@@H](N)Cc1cnc[nH]1)[C@@H](C)O)[C@@H](C)O)C(C)C)C(=O)N[C@@H](CCC(=O)O)C(=O)N[C@@H](Cc1ccccc1)C(=O)N[C@H](C(=O)N[C@@H](C)C(=O)N[C@@H](Cc1c[nH]c2ccccc12)C(=O)N[C@@H](CC(C)C)C(=O)N[C@H](C(=O)N[C@@H](CCCNC(=N)N)C(=O)NCC(=O)N[C@@H](CCCNC(=N)N)C(=O)NCC(=O)O)C(C)C)[C@@H](C)CC)C(=O)O | 102% | –
COc1cc2c(=O)c(-c3ccc(O)cc3)coc2cc1O | 98.7% | –
COc1ccc(O)cc1 | 19.4% | –
CCOC(=O)Nc1ccc2c(c1)N(C(=O)CN(CC)CC)c1ccccc1CC2 | 18.9% | –
CC(C)(C)c1ccc(-c2nc3c(N4CCN(Cc5ccc6nccnc6c5)CC4)cccc3[nH]2)cc1 | 110% | –
CCN(Cc1ccccc1)C(=O)Cn1c(=O)n(C)c2cnc(-c3ccccc3)nc21 | 31.2% | –
O=c1cc(-c2ccccc2)oc2cc(O)cc(O)c12 | 101% | –
CC[C@@]1(O)C(=O)OCc2c1cc1n(c2=O)Cc2cc3c([N+](=O)[O-])cccc3nc2-1 | 11.9% | –
CCN1C(=O)NC(c2ccccc2)C1=O (stereo not drawn) | 22.6% | –
CYANOCOBALAMIN, CHEMBL2110563 | – | -2.71%
CCCCc1ccc(NS(=O)(=O)c2ccc(F)cc2)cc1 | 18.6% | –
N[C@@]1(C(=O)O)CS(=O)(=O)[C@H]2[C@H](C(=O)O)[C@H]21 | 9.11% | –

Molecule | inhibition [1] | inhibition [2]
Cc1ccc([C@@H]2O[C@H](CO)[C@@H](O)[C@H](O)[C@H]2O)cc1Cc1ccc(-c2ccc(F)cc2)s1 | -5.59% | –
CC(=O)Nc1ccc(S(=O)(=O)Nc2ccc([N+](=O)[O-])cc2)cc1 | 17.7% | –
CHLOROPHYLLIDECOPPER COMPLEX SODIUM SALT, CHEMBL5308389 | – | 8.12%
O=C(CCCCCCC(=O)Nc1cccnc1)NO | 100% | –
Cc1cccc(Nc2nc(-c3ccncc3)cs2)c1 | 91.1% | –
CCN(CC)C(C)CN1c2ccccc2Sc2ccccc21 (stereo not drawn) | 11.7% | –
C[C@@H](c1nc(-c2ccc(C#N)cc2)cs1)[C@](O)(Cn1cncn1)c1cc(F)ccc1F | 13.7% | –
CC(C)(C)c1ccc(NC(=O)N2CCN(c3ncccc3Cl)CC2)cc1 | 24.7% | –
CCOC(=O)c1ccc(N)cc1 | 16.9% | –
CCCCCCCCCCCC(=O)N(CCO)CCO | 14.4% | –
O=C(Nc1ccc(N2CCC(C(=O)N3CCOCC3)CC2)cc1)c1cnc(Oc2ccccc2)nc1 | 3.27% | –
CN1c2cc3c(cc2N=C(c2ccc(C(=O)O)cc2)c2ccccc21)C(C)(C)CCC3(C)C | 27.7% | –
BLEOMYCIN SULFATE, CHEMBL6067493 | – | 23.1%
Chlorophyllin (sodium copper salt), CHEMBL5308389 | – | 19.3%
CC(C(=O)O)c1ccc(C(=O)c2ccccc2)s1 (stereo not drawn) | 41.6% | –
NC(=O)OC[C@@H]1[C@H](NC(=O)/C(=N\OCC(=O)O)c2csc(N)n2)C(=O)N1S(=O)(=O)O | 1.5% | –
Nc1nc(Nc2ccccc2)nc2c1ncn2[C@@H]1O[C@H](CO)[C@@H](O)[C@H]1O | -2.75% | –
CCCc1ncc(C[n+]2ccccc2C)c(N)n1 | -5.17% | –
CC[C@@H]1CN2C(=O)N(C)c3nc(-c4ccccc4)[nH]c3C2=N1 | -3.85% | –
CSC[C@H](N)C(=O)O | 15.3% | –

Molecule | inhibition [1] | inhibition [2]
CC1(C)C(=O)N=C2C1=C(O)C(=O)c1ccccc12 | 24.8% | –
CC[S+]([O-])c1nc(-c2cccc(OCc3ccccc3)c2)cc(C(F)(F)F)n1 (stereo not drawn) | 21.6% | –
c1ccc(-c2n[nH]c3c2oc2ccccc23)cc1 | 95% | –
c1ccc(-c2nc(CN3CCN(c4ncccn4)CC3)c[nH]2)cc1 | -4.48% | –
Cc1ncc(C[n+]2csc(CCO)c2C)c(N)n1 | 53% | –
COc1cccc([C@H](O)C2CCN(CCc3ccc(F)cc3)CC2)c1OC | -1.53% | –
CC(C)Oc1ccc(Cc2ccc(NC3=NCCN3)cc2)cc1 | 64% | –
Cc1c2oc3c(C)ccc(C(=O)N[C@@H]4C(=O)N[C@@H](C(C)C)C(=O)N5CCC[C@H]5C(=O)N(C)CC(=O)N(C)[C@@H](C(C)C)C(=O)O[C@@H]4C)c3nc-2c(C(=O)N[C@@H]2C(=O)N[C@@H](C(C)C)C(=O)N3CCC[C@H]3C(=O)N(C)CC(=O)N(C)[C@@H](C(C)C)C(=O)O[C@@H]2C)c(N)c1=O (I: TVP[Sar][NMeV] / II: TVP[Sar][NMeV]; ester I:1-I:C, II:1-II:C; linker I:N-II:N via Actinocin(9to1)) | 21% | –
CCCOc1ccc2[nH]c(NC(=O)OC)nc2c1 | 31.6% | –
CCOc1ccc2nc(S(N)(=O)=O)sc2c1 | 25.8% | –
COc1ccc(-c2csc(NC(=O)[C@H]3CCCCN3S(=O)(=O)c3ccc(C)cc3)n2)cc1 | 0.15% | –
FLUPENTIXOL, CHEMBL6066864 | – | 88.9%
O=C1CC2(CCCC2)CC(=O)N1CCCCNCC1COc2ccccc2O1 (stereo not drawn) | 18.1% | –
CCOc1ccc(-n2c(C(C)N(Cc3cccnc3)C(=O)Cc3ccc(OC(F)(F)F)cc3)nc3ncccc3c2=O)cc1 (racemic) | 6.86% | –
N#C/C(=C\c1ccc(O)c(O)c1)C(=O)Nc1ccccc1 | 89% | –
C[C@@H](c1nc(-c2ccc(C#N)cc2)cs1)[C@](O)(Cn1cncn1)c1ccc(F)cc1F | 13.6% | –
CN[C@@H]1[C@@H](O)[C@H](O[C@@H]2[C@@H](O)[C@H](O[C@H]3O[C@H](CN)[C@@H](O)[C@H](O)[C@H]3O)[C@@H](N)C[C@H]2NC(=O)[C@@H](O)CN)OC[C@]1(C)O | -4.97% | –
COc1ccc(-n2c(C)c([N+](=O)[O-])c3ccc(O)cc32)cc1 | 12.7% | –
